esBAF inh – Bmi1 luciferase reporter increase in mESCs, primary screen, esBAF inhibitor project, mouse ES cells, Bmi1 luciferase knock-in, single point. 350,000 compounds, 2% hits. reporter increase, % at 12.5 µM. 24 h; 100% = twice the neutral-well signal; in the data active means activation above about 40%;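 further: 0% = median of the plate's neutral control wells and 100% = double that signal; a rise in the Bmi1 reporter signal indicates esBAF inhibition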
Gli-Sufu antag – Gli-Sufu pathway antagonists, primary screen, luciferase luminescence, Sufu-KO-LIGHT cells, uHTS; 340,000 compounds, 0.74% hits; inhibition, % at 5 µM; AID 588413, 2011; Sufu-KO-LIGHT fibroblasts, Gli luciferase reporter luminescence;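 active means inhibition above about 55%, limit read from the data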;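 further: 0% = DMSO-treated cells and 100% = wells with medium but no cells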
SMARCA2 act – SMARCA2 (BRM) function activators, primary screen, cell-based, luminescence, high throughput; MG213 cells, MMTV-luciferase reporter, dexamethasone, overnight; activation, % at 9.1 µM; 370,000 compounds, 1% hits; AID 652017, 2013; in the data active means activation above about 7.8%;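 further: 0% = vehicle wells and 100% = reference activator wells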
697 NFkB inh – inhibitors of PMA/ionomycin-induced NF-kB reporter, 697 cells, primary screen, B-cell NF-kB inhibitor project, cell-based, luminescence, uHTS; 697 B-cell NF-kB luciferase reporter, 16 h; inhibition, % at 4 µM; 330,000 compounds, 0.33% hits; in the data active means inhibition above about 35%
Jurkat NFkB inh – inhibitors of induced NF-kB luciferase reporter, primary screen, TCR NF-kB activation inhibitor project, cell-based, luminescence, uHTS; Jurkat, PMA/ionomycin-induced NF-kB luciferase reporter; inhibition, % at 4 µM; 330,000 compounds, 0.53% hits; in the data active means inhibition above about 50%
Gli-Sufu confirm – Gli-SUFU pathway antagonists, confirmation, single concentration, luciferase luminescence, Sufu-KO-LIGHT cells | 2,500 compounds, 40% hits | shares compounds with Gli-Sufu antag | Gli luciferase reporter | inhibition, % at 5 µM | AID 602428, 2012;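 active means mean inhibition at 5 µM reaching about 45%, limit read from the data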;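 further: plate controls were DMSO-treated cells for no effect and wells lacking cells for full effect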
SufuKO cytotox – cytotoxicity in Sufu-KO-LIGHT cells, confirmation, cytotoxicity control for Gli-SUFU antagonist project, cell-based, ATP luminescence, single concentration. 2,500 compounds, 32% hits. shares compounds with Gli-Sufu antag. cytotoxicity, % at 5 µM;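 active means mean cytotoxicity at 5 µM above about 25%, limit read from the data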;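 further: cells exposed to compound overnight for roughly 16 to 18 hours; plate controls were DMSO wells with cells for no effect and medium without cells for full effect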
Wnt3a cs – Wnt3a reporter signal inhibition, confirmation, counter-screen for Gli-SUFU antagonist project, Wnt-LIGHT cells, luminescence, single concentration. shares compounds with Gli-Sufu antag. Wnt3a-driven luciferase reporter. inhibition, % at 6.25 µM. 2,500 compounds, 20% hits;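 active means mean inhibition above about 25%, limit read from the data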
Numbers without * were called inactive; · = no result given. Only some compounds are listed: those with a hit (about 3.3% of all), similar ones and a draw of the others.

SMILES	esBAF inh	Gli-Sufu antag	SMARCA2 act	697 NFkB inh	Jurkat NFkB inh	Gli-Sufu confirm	SufuKO cytotox	Wnt3a cs
O=C(O)c1ccc(Nc2nc(-c3cc4ccccc4oc3=O)cs2)cc1O	·	0	0	13	-14	·	·	·
C/C(=N\NC(=O)c1ccco1)c1ccc(NC(=O)c2ccccc2)cc1	·	-36	5	-42	-39	·	·	·
CCCCCn1c(=O)[nH]c2cc(C(=O)O)ccc2c1=O	-11	-1	1	-5	-7	·	·	·
O=C(CN1CCOCCOCCOCCOCC1)Nc1ccccc1	22	96*	-1	3	-22	20	8	-32
O=C(Nc1ccc(F)cc1)N1C[C@@H]2[C@H](c3ccccc31)[C@H](CO)N2C(=O)Cc1cccnc1	6	·	·	·	·	·	·	·
C[C@@H]1CN([C@H](C)CO)C(=O)c2cc(NC(=O)NC3CCCCC3)ccc2O[C@@H](C)CCCCO[C@@H]1CN(C)S(=O)(=O)c1cccs1	5	·	·	·	·	·	·	·
Cc1ccnc(Nc2nc(-c3c(C)nc4sccn34)cs2)c1	-9	-15	-2	-86	-29	·	·	·
CC[C@]12c3[nH]c4cc(CCC(=O)N(C)C)ccc4c3CCN1C(=O)[C@@H](CC(=O)NC/C=C(\C)CCC=C(C)C)C[C@@H]2C(=O)N1CCN(C(=O)C2CC2)CC1	-15	53	-2	18	·	54*	29*	-23
CN1c2ccc(Br)cc2[C@@H]2[C@@H](CCN2C(=O)Cc2ccccc2)[C@H]1CO	0	·	·	·	·	·	·	·
CON(c1nc(Cl)nc(N(C)C)n1)S(=O)(=O)c1ccccc1Cl	4	88*	0	18	25	27	5	-9
CC(=O)Nc1ncc(N=Nc2cccc(C(F)(F)F)c2)s1	26	-26	1	-10	-22	·	·	·
CCOc1ccc(OCC)c(S(=O)(=O)NCCOC23CC4CC(CC(C4)C2)C3)c1	·	52	-4	-22	5	23	31*	8
COc1ccc(CN2CCN(Cc3cccc(Oc4ccccc4)c3)CC2)c(OC)c1OC	3	51	0	-7	-15	25	26*	-46
O=C1N(c2cccc3ccccc23)C(c2ccccc2)N2CCCN12 (stereo not given)	·	81*	-2	-4	-12	14	5	-10
CN(C)C(=O)C[C@@H]1CC[C@@H]2[C@H](COc3ccc(NC(=O)c4ccc(F)cc4)cc3C(=O)N2C)O1	2	·	·	·	·	·	·	·
CC(C)(C)NC(=O)CN(C(=O)CCC(=O)Nc1nccs1)c1cccc(C(F)(F)F)c1	2	55	-3	1	9	27	16	-17
CNc1cnc(-c2cccc(C(=O)N3CCOCC3)c2)cn1	-1	·	-3	·	·	·	·	·
CC(C)NC(=O)Nc1ccc2c(c1)C(=O)N([C@H](C)CO)C[C@@H](C)[C@H](CN(C)S(C)(=O)=O)OCCCC[C@H](C)O2	0	·	·	·	·	·	·	·
Cc1ccc(NC(=S)Nc2cc(C(=O)O)ccc2N2CC3CC(C2)c2cccc(=O)n2C3)cc1C (stereo not given)	·	79*	0	5	0	-4	22	-7
Cc1cccc(N2CCN(C(=O)c3cc(S(=O)(=O)N4CCOCC4)cn3C)CC2C)c1 (stereo not given)	-4	58*	-1	2	2	14	1	10
C[C@H]1CN([C@@H](C)CO)S(=O)(=O)c2ccc(C3=CCCC3)cc2O[C@@H]1CN(C)C(=O)CN(C)C	-2	·	·	·	·	·	·	·
CCN(CC)S(=O)(=O)c1cccc(NC(=O)CCSc2ccc(Cl)cc2)c1	·	51	-3	·	·	10	28*	-33
O=C(c1cc2sccc2n1Cc1ccccc1)N1CCN(c2nc3ccccc3s2)CC1	·	58*	-4	-12	32	68*	33*	-18
COc1cc(C(=O)NC2CCN(C)CC2)ccc1Nc1ncc2c(n1)N(CCc1ccccc1)CCC(=O)N2C	-2	75*	1	·	·	67*	3	-13
Cc1ccc(-c2nc3sc4c(N)ncnc4c3c3c2CCCC3)cc1	-4	55	2	25	15	28	-14	25*
SMILES	esBAF inh	Gli-Sufu antag	SMARCA2 act	697 NFkB inh	Jurkat NFkB inh	Gli-Sufu confirm	SufuKO cytotox	Wnt3a cs
O=C(N[C@@H]1C/C=C\C[C@@H](CC(=O)N(CCO)Cc2ccccc2)C(=O)NC[C@H](c2ccccc2)OC1=O)OCC1c2ccccc2-c2ccccc21	-16	59*	0	-7	19	62*	23	16
CCOC(=O)c1sc(NC(=O)c2cccc(S(=O)(=O)N3CCc4ccccc43)c2)c(C#N)c1C	-43	73*	2	-11	4	78*	16	72*
CS(=O)(=O)N1[C@H](CO)[C@H](c2ccccc2)[C@@H]1C#N	2	·	·	·	·	·	·	·
COCC(=O)N1CCCCN2[C@H](CO)[C@H](c3ccc(C#Cc4ccccc4)cc3)[C@H]2C1	10	·	·	·	·	·	·	·
Cc1nc2ccccc2n1Cc1ccc(Br)cc1	·	62*	-6	-54	47	59*	28*	22
COc1ccc(CC(=O)NNC(=O)CCC(=O)Nc2cc(C)ccc2C)cc1	·	82*	-5	16	-6	11	15	-1
Cc1sc2ncnc(NCC3CCCO3)c2c1C (stereo not given)	1	22	-2	6	13	·	·	·
O=C(Nc1ccc(C(F)(F)F)cc1)N[C@H]1CC[C@@H](CCn2cc(C3(O)CCCC3)nn2)O[C@@H]1CO	7	·	·	·	·	·	·	·
COc1ccc(OCC(O)Cn2c(=N)n(Cc3ccccc3)c3ccccc32)cc1 (stereo not given)	-27	52	-5	-13	27	33	31*	-14
O=C(Nc1nc(-c2cccs2)cs1)c1cccc(S(=O)(=O)N2CCCCCC2)c1	12	61*	-1	-31	-17	58*	-5	-81
CCc1nc(N)nc(N)c1-c1ccc(N(C)Cc2ccccc2)c([N+](=O)[O-])c1	·	63*	-2	·	·	49*	21	17
COc1ccccc1CCNC(=O)c1ccc(C)o1	·	57*	0	-4	-23	4	25	-1
CNC(=O)C[C@H]1CC[C@@H]2[C@@H](COc3ccc(NC(=O)Nc4ccc(F)cc4)cc3C(=O)N2C)O1	12	·	·	·	·	·	·	·
C[C@@H]1CN([C@@H](C)CO)C(=O)c2cccc(NC(=O)Nc3ccc4c(c3)OCO4)c2O[C@H]1CN(C)Cc1ccc2c(c1)OCO2	15	·	·	·	·	·	·	·
O=C(NCC[C@H]1CC[C@@H](NS(=O)(=O)c2ccc(Cl)cc2)[C@H](CO)O1)c1ccccc1F	-5	·	·	·	·	·	·	·

Screening results (PubChem BioAssay)
